# MRP1 act – activators of MRP-1; H69AR cells + doxorubicin, viability rescue, CellTiter-Glo; viability increase, % at 10 µM; actives 0.61% (n = 140,000); AID 799;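 active = viability gain under doxorubicin at or above a set limit, the compound median plus 3 SD, cut at about 4.7% in these data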;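 note: MRP-1 overexpressing cells given doxorubicin 25 µM after compound pretreatment; 18-22 h compound pretreatment then 72 h with doxorubicin before readout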
# CYP2C9 activ – CYP2C9 (human) activation; recombinant CYP2C9, luciferin-H conversion, luminescence; hits give high values; factor 1 = untreated enzyme, 0 = blocked; actives 1.4% (n = 96,000); activation factor at 5 µM; AID 1024; P11712;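 active = activation factor of 2 or more for CYP2C9 at a 5 µM dose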
# Target sequence (P11712 whole entry, looked up): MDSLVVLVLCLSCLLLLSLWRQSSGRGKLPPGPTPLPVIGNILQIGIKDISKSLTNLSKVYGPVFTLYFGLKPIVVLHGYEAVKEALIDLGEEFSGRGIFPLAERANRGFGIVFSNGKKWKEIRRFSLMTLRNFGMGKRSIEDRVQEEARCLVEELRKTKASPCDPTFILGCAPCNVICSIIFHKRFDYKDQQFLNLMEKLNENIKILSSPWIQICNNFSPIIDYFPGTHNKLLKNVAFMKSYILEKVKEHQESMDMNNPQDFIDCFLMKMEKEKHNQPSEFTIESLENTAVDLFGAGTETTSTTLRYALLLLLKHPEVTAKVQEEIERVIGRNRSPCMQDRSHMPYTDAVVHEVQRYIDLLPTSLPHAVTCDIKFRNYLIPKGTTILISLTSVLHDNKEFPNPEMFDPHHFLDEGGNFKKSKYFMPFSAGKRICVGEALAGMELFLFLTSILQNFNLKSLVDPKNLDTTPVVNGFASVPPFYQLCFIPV
# CYP2C19 inhib – blocks human cytochrome P450 2C19; P33261; actives 21% (n = 96,000); CYP2C19 Supersomes, luciferin-H EGE luminescence, 30 min; inhibition, % at 5 µM;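 active = CYP2C19 inhibition above a set limit at 5 µM in the primary screen, cut at about 50% in these data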
# CYP2C19 activ – increases human CYP2C19 enzyme activity. P33261. recombinant CYP2C19, luciferin-H EGE luminescence; hits give high values; 0 = fully inhibited enzyme, 1 = untreated enzyme. activation factor at 5 µM. 96,000 tested, under 10 active. AID 1025;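 active = activation factor of at least 2 at 5 µM in the primary screen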
# MRP resist rev – reverses drug resistance mediated by MRP | H69AR cells + 2 uM doxorubicin, CellTiter-Glo, 72 h | differential viability (reversal), % at 10 µM | actives 0.04% (n = 85,000) | AID 602;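 active = viability drop by adding the cancer drug above about 55%, with treated viability meeting a 40% cutoff, limit read from the data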;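 note: larger differential means the compound sensitizes cells more to doxorubicin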
# CYP2C9 inhib – human CYP2C9 inhibition | CYP2C9 Supersomes, luciferin-H conversion, luminescence | inhibition, % at 5 µM | actives 20% (n = 96,000);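 active = blocking of liver enzyme CYP2C9 beyond about 50% at 5 µM, limit read from the data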
# A number is an active result; – = inactive; · = no result given. Shown are actives, neighbours in structure and some others; about 21% of the full set was active somewhere.
SMILES,MRP1 act,CYP2C9 activ,CYP2C19 inhib,CYP2C19 activ,MRP resist rev,CYP2C9 inhib
COc1cccc(-c2cc3nc(-c4ccccc4)cc(N4CCC5(CC4)OCCO5)n3n2)c1,–,–,–,–,–,55
COc1ccc(-c2cc(C(F)(F)F)n3nc(C(=O)NCCCn4ccnc4)cc3n2)cc1,–,–,83,–,–,98
O=C(Nc1ccc2c(c1)OCO2)C1CCCN1C(=O)OCc1ccccc1 (stereo unspecified),–,–,99,–,–,81
CC(=O)c1sc(NC(=O)COc2ccc(C)c(C)c2)nc1C,–,·,·,·,·,·
Cc1ccc(C)c(N2CCN(C(=O)C3CCN(c4nc(C)cc(C)n4)CC3)CC2)c1,–,–,–,–,–,–
CC(Cc1ccccc1)C(=O)NCc1ccncc1 (stereo unspecified),–,·,·,·,·,·
N#C/C(=C/c1ccccc1)c1nn(CCO)c(N)c1C#N,–,–,94,–,·,77
O=C(CC1N=C2c3ccccc3N=C(SCc3ccc(F)cc3)N2C1=O)NCc1ccco1 (stereo unspecified),–,–,–,–,–,–
CCOC(=O)C1C(=O)Oc2ccc3ccccc3c2C1C1CCOC1=O (stereo unspecified),–,–,59.8,–,–,–
CCN(C(=O)c1coc(=O)c2ccccc12)c1cc(OC)ccc1OC,–,–,–,–,–,64
COc1ccc(N(C(=O)CS(=O)CC(=O)Nc2ccc(F)cc2)C(C(=O)NC2CCCCC2)c2cccs2)cc1 (stereo unspecified),–,·,·,·,·,·
O=C(N1CCOCC1)N1CCN(S(=O)(=O)N2CCCCC2)CC1,–,–,–,–,–,–
Cn1c(=O)c2c(nc(N3CCN(Cc4ccccc4)CC3)n2CCCc2ccccc2)n(C)c1=O,–,–,68,–,–,–
Cc1ccc(S(=O)(=O)N/N=C/c2cccc([N+](=O)[O-])c2)cc1,–,·,·,·,·,·
COC(=O)C1=C(C(=O)OC)C2C(C)=CC(C)=CN2C(C(=O)OC)=C1C(=O)OC (stereo unspecified),–,·,·,·,·,·
O=C(CSCc1c(F)cccc1Cl)NCc1cccnc1,–,·,·,·,·,·
COC(=O)c1cc(COc2ccc3c(c2)oc(=O)c2ccccc23)c(C)o1,–,–,51.9,–,–,–
C/C(=N\NC(=O)c1c(Cl)c(C)nn1C)c1cccc(NC(=O)COc2ccccc2)c1,–,–,–,–,·,–
O=[N+]([O-])c1ccc(N2CCCCCC2)c([N+](=O)[O-])c1,–,–,–,–,·,–
COc1ccc(/C=C2\SC(=O)N(CCNC(=O)CCS(=O)(=O)c3ccc(C)cc3)C2=O)cc1,–,·,·,·,·,·
O=S(=O)(/N=C(/c1ccc(F)cc1)N1CCCCC1)c1ccc(Cl)cc1,–,·,·,·,·,·
C=CCn1c(SCC(=O)c2[nH]c(C)c(C(=O)OCC)c2C)nc2scc(-c3ccc(OC)c(OC)c3)c2c1=O,–,·,·,·,·,·
O=C(COC(=O)Cn1cnc2ccccc2c1=O)Nc1ccccc1Sc1ccc(Cl)cc1,–,·,·,·,·,·
COc1ccc(CNC(=O)C2CC(c3ccccc3[N+](=O)[O-])=NO2)cc1 (stereo unspecified),–,–,50,–,·,–
CC(C)(C)OC(=O)NCCCCCc1nnc(SCC(=O)Nc2cccc(Cl)c2)o1,–,–,93,–,–,90
SMILES,MRP1 act,CYP2C9 activ,CYP2C19 inhib,CYP2C19 activ,MRP resist rev,CYP2C9 inhib
COC1CCCCC1NS(=O)(=O)c1ccccc1 (stereo unspecified),–,–,56.5,–,–,–
N#Cc1c(SCC(N)=O)nc(-c2ccccc2)c2c1CCCC2,–,–,–,–,–,–
CCN1C(=O)/C(=C\c2cn(CCC#N)nc2-c2ccc(F)cc2)SC1=S,–,·,·,·,·,·
Cc1ccccc1N(CC(=O)N/N=C/c1ccc(Cl)cc1)C(=O)c1ccccc1,–,–,68.4,–,·,97.6
O=C(N/N=C/C=C/c1ccc(Br)cc1)C(O)c1ccccc1 (stereo unspecified),–,·,·,·,·,·
CCOC(=O)C1CCN(C(=O)Cc2cccs2)CC1,–,–,58.8,–,–,–
Cc1cc(C)nc(SCc2nnc(SCC(=O)Nc3nccs3)n2Cc2ccco2)n1,–,–,–,–,–,63
Cc1nc(Nc2ncc3c(n2)CCCC3=O)nc2ccccc12,·,·,·,·,–,·
Cc1cc(-c2ccccc2)c2c(=O)[nH][nH]c2n1,–,·,·,·,·,·
COc1ccc(C(=O)Oc2ccc(C(C)=O)cc2)c(OC)c1,–,–,59,–,–,–
COc1ccc(-n2nnnc2SCc2nc3ccccc3s2)cc1,–,–,95.3,–,–,79.3
NS(=O)(=O)c1cccnc1Nc1c(Cl)cccc1Cl,–,–,60,–,·,–
CCOC(=O)c1cnn(-c2ccccc2)c1-n1cccc1C(=O)C(=O)Nc1ccc(F)cc1,–,–,–,–,·,74.8
Cn1c(C(=O)O)c(CC(=O)Nc2ccc3c(c2)OCCO3)c2ccccc21,–,–,59,–,–,65
CC(C)NC(=O)c1cc(=O)n(C)c(=O)n1C,–,–,–,–,–,–
CC(=O)c1c(NC(=O)C(C)C)nc(C)nc1-c1ccccc1,–,–,–,–,–,55
CCOc1ccccc1N=c1oc2cc(O)ccc2cc1C(=O)NCC1CCCO1 (stereo unspecified),–,–,–,–,–,53
c1cc(-c2nc3cc(Oc4ccc5oc(-c6ccncc6)nc5c4)ccc3o2)ccn1,·,·,·,·,–,·
Cc1nc(NC(=O)COc2ccccc2)sc1C(=O)Nc1ccccc1,–,–,–,–,·,–
COc1ccc(C2NC(=O)NC(O)(C(F)(F)F)C2C(=O)c2ccc(C)cc2)cc1 (stereo unspecified),–,–,–,–,–,–
COc1ccc(-c2nnn(CC(=O)Nc3sc4c(c3C#N)CCCC4)n2)cc1,–,–,–,–,–,54.4
O=C(CCN1c2ccccc2Sc2ccccc21)OCC(=O)N1CCN(C(=O)c2ccco2)CC1,–,–,–,–,–,–
Cc1c(C(=O)NCCSCc2c(Cl)cccc2Cl)cccc1[N+](=O)[O-],–,–,–,–,·,–
Cc1ccc(C(=O)OCC(=O)NCc2cccs2)cc1,–,·,·,·,·,·
Cc1ccc(-c2nc3ccccc3c(C(=O)NCc3cccs3)c2C)cc1,–,–,87,–,·,95
SMILES,MRP1 act,CYP2C9 activ,CYP2C19 inhib,CYP2C19 activ,MRP resist rev,CYP2C9 inhib
CC(=O)c1cccc(NC(=O)CN(c2ccccc2)S(C)(=O)=O)c1,–,–,–,–,–,–
Cc1ccc(SCCC(=O)N2CCCC2)cc1,–,–,90,–,–,–
Cc1ccc(N2CC(C(=O)Nc3cccnc3)CC2=O)cc1 (stereo unspecified),–,–,–,–,–,–
CCCc1cc(-c2nc(N)ncc2-c2ccc3c(c2)OCCCO3)c(O)cc1OC,–,–,–,–,–,68.3
COc1ccc(/C=N/NS(C)(=O)=O)c(OC)c1,–,·,·,·,·,·
Cn1c(Oc2ccccc2NCc2cc(Br)ccc2O)cc(=O)n(C)c1=O,–,–,76.3,–,–,94.8

# Assay outcomes from PubChem BioAssay.
